Test results published in ChEMBL document CHEMBL2218924, “A broad activity screen in support of a chemogenomic map for kinase signalling research and drug discovery” (Biochem J, 2013).

What was measured:
[1] = target: T1, Serine/threonine-protein kinase TBK1 (Homo sapiens) (UniProt Q9UHD2); conditions: at 10 µM
T1 sequence (whole entry): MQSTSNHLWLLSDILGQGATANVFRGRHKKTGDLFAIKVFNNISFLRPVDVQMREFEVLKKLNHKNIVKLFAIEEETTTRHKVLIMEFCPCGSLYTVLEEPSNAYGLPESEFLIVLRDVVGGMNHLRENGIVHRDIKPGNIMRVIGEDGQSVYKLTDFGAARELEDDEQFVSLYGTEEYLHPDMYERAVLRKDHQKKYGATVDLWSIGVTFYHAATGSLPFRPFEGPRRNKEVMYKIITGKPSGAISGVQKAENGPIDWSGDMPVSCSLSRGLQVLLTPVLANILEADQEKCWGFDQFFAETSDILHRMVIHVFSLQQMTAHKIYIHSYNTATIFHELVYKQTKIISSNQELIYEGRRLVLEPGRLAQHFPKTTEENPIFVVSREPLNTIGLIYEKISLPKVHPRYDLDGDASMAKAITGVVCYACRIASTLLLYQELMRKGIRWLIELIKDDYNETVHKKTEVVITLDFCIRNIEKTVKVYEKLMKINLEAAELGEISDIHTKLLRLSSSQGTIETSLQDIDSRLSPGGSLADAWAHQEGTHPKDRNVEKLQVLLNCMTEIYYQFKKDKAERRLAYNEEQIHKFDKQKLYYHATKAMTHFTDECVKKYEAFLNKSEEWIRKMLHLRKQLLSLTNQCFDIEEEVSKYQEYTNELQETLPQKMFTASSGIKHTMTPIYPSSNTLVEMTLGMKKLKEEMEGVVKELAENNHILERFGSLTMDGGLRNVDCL

[2] = target: T2, TGF-beta receptor type-1 (Homo sapiens) (UniProt P36897); conditions: at 1 µM
T2 sequence (whole entry): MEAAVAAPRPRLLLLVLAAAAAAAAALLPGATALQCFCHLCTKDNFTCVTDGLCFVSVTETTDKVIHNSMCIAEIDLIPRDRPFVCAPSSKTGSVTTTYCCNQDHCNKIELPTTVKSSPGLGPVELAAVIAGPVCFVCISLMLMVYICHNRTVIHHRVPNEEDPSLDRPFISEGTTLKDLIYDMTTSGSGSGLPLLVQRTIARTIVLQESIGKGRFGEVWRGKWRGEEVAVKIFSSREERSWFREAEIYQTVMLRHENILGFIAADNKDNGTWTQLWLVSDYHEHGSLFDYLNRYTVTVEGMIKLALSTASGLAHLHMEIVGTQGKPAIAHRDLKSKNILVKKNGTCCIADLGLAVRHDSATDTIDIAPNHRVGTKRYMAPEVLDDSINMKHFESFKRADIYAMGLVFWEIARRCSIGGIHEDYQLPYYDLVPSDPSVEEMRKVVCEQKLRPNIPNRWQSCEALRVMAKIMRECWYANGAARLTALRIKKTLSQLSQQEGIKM

[3] = target: T2, TGF-beta receptor type-1 (Homo sapiens); conditions: at 10 µM
[4] = target: Insulin-like growth factor 1 receptor (Homo sapiens) (UniProt P08069); conditions: at 1 µM
[5] = target: Insulin-like growth factor 1 receptor (Homo sapiens) (UniProt P08069); conditions: at 10 µM
[6] = target: T3, Inhibitor of nuclear factor kappa-B kinase subunit alpha (Homo sapiens) (UniProt O15111); conditions: at 1 µM
T3 sequence (whole entry): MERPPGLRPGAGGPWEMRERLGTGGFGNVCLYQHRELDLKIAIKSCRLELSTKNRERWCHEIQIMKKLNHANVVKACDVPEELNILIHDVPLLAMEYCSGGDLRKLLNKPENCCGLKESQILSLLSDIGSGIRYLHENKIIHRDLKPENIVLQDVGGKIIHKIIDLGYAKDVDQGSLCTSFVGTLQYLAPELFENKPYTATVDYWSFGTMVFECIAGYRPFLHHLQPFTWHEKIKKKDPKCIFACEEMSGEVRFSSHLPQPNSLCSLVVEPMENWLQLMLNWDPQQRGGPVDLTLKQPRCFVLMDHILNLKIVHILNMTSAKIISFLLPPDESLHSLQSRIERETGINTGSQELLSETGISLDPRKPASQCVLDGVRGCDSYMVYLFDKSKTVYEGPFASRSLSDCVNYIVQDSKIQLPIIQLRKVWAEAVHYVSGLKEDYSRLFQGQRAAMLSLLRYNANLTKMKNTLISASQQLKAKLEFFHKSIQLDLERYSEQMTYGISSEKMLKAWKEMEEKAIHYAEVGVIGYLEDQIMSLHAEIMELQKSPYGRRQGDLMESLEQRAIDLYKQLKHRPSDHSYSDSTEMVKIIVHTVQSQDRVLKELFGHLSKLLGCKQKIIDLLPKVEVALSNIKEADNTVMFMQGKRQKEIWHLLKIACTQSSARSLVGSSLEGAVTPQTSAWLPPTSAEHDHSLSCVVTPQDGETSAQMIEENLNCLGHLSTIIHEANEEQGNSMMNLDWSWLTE

[7] = target: T3, Inhibitor of nuclear factor kappa-B kinase subunit alpha (Homo sapiens); conditions: at 10 µM
[8] = target: T4, Inhibitor of nuclear factor kappa-B kinase subunit beta (Homo sapiens) (UniProt O14920); conditions: at 1 µM
T4 sequence (whole entry): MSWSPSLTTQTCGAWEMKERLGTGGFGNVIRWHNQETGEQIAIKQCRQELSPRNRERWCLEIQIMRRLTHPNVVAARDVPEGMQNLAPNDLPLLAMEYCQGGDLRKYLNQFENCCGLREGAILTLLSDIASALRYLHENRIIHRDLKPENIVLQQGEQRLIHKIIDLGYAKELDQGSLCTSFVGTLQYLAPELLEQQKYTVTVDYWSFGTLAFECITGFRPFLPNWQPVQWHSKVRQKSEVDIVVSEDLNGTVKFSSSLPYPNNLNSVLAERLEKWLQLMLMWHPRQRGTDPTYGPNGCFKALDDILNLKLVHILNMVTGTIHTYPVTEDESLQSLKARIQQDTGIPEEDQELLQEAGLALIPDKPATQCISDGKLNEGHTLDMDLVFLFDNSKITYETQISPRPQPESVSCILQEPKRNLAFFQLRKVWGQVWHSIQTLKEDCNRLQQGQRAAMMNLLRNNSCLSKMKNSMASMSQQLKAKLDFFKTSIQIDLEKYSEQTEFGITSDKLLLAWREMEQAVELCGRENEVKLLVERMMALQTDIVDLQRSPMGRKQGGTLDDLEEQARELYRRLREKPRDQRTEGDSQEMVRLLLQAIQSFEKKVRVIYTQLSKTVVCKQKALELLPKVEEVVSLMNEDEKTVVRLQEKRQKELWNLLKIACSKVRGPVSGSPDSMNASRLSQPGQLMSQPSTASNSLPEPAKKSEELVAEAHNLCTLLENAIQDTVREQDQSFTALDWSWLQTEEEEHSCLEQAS

[9] = target: T4, Inhibitor of nuclear factor kappa-B kinase subunit beta (Homo sapiens); conditions: at 10 µM
[10] = target: Insulin receptor (Homo sapiens) (UniProt P06213); conditions: at 1 µM
[11] = target: Insulin receptor (Homo sapiens) (UniProt P06213); conditions: at 10 µM
[12] = target: Insulin receptor (Homo sapiens) (UniProt P06213); conditions: at 1 µM; remark: listed apart in the source
[13] = target: Insulin receptor (Homo sapiens) (UniProt P06213); conditions: at 10 µM; remark: listed apart in the source
[14] = target: Interleukin-1 receptor-associated kinase 1 (Homo sapiens) (UniProt P51617); conditions: at 1 µM
[15] = target: Interleukin-1 receptor-associated kinase 1 (Homo sapiens) (UniProt P51617); conditions: at 10 µM
[16] = target: T5, Interleukin-1 receptor-associated kinase 4 (Homo sapiens) (UniProt Q9NWZ3); conditions: at 1 µM
T5 sequence (whole entry): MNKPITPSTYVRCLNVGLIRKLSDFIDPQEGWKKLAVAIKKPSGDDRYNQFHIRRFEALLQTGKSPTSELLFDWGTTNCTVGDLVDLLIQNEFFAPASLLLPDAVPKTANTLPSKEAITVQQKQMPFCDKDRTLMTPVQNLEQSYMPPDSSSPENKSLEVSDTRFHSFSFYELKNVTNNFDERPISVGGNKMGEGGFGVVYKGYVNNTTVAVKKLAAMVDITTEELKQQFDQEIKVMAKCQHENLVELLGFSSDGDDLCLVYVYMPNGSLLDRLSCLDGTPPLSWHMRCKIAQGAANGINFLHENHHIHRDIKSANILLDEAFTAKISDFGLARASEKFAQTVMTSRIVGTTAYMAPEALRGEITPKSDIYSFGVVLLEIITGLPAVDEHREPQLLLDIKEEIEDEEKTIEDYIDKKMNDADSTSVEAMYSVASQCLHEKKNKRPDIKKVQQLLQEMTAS

[17] = target: T5, Interleukin-1 receptor-associated kinase 4 (Homo sapiens); conditions: at 10 µM
[18] = target: Insulin receptor-related protein (Homo sapiens) (UniProt P14616); conditions: at 1 µM
[19] = target: Insulin receptor-related protein (Homo sapiens) (UniProt P14616); conditions: at 10 µM
[20] = target: T6, Tyrosine-protein kinase ITK/TSK (Homo sapiens) (UniProt Q08881); conditions: at 1 µM
T6 sequence (whole entry): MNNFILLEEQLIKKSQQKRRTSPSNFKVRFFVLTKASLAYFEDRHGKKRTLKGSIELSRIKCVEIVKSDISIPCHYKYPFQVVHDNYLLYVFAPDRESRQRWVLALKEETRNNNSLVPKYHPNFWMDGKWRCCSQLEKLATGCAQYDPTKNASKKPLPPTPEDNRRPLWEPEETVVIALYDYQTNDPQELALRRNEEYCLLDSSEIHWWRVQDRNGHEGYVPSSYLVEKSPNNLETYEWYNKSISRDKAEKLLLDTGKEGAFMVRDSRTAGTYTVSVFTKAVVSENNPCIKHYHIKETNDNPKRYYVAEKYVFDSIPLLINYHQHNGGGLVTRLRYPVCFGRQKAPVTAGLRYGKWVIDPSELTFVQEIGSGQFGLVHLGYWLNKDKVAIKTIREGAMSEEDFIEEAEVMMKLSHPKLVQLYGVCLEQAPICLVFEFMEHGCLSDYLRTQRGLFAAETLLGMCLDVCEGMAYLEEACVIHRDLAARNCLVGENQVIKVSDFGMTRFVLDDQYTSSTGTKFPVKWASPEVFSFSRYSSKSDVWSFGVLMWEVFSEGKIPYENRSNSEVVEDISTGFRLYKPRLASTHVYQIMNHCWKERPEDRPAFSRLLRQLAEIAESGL

Sequence of Insulin receptor-related protein (Homo sapiens) (P14616 27-742 limits assumed): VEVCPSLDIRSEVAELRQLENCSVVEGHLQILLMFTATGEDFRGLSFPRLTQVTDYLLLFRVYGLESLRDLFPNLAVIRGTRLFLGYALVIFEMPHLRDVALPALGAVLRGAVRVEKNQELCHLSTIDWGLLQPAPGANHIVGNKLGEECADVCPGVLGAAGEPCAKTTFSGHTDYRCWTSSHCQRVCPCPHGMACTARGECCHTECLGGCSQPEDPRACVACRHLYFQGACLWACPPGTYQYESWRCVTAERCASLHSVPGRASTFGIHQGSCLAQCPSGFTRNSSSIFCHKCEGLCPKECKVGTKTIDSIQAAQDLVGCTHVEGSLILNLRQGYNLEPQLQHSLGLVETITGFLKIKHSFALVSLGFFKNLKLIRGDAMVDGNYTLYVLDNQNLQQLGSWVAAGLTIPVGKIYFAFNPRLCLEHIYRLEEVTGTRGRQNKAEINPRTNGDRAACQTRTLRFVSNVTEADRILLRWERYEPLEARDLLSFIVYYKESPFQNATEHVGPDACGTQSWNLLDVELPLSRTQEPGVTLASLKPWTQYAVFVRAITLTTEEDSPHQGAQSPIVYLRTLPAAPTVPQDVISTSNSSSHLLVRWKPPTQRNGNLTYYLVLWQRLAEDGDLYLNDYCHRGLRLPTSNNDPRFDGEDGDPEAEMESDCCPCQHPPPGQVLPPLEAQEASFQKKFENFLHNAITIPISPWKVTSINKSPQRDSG
Sequence of Insulin receptor-related protein (Homo sapiens) (P14616 747-1297 limits assumed): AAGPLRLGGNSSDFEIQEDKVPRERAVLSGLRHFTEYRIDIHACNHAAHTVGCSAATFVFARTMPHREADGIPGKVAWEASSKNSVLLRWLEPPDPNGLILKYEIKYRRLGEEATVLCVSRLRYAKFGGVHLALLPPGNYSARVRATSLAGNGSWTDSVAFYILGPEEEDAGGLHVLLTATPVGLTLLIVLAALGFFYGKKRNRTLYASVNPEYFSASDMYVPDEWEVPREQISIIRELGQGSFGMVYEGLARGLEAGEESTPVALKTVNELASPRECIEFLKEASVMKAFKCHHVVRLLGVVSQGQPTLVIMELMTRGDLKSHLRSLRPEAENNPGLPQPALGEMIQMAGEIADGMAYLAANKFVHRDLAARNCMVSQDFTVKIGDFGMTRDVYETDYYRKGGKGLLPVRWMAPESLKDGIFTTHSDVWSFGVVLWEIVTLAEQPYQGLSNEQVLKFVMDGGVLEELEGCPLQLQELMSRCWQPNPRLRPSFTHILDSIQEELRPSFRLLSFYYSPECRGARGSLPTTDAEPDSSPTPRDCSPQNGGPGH
Sequence of Insulin receptor (Homo sapiens) (P06213 28-758 limits assumed): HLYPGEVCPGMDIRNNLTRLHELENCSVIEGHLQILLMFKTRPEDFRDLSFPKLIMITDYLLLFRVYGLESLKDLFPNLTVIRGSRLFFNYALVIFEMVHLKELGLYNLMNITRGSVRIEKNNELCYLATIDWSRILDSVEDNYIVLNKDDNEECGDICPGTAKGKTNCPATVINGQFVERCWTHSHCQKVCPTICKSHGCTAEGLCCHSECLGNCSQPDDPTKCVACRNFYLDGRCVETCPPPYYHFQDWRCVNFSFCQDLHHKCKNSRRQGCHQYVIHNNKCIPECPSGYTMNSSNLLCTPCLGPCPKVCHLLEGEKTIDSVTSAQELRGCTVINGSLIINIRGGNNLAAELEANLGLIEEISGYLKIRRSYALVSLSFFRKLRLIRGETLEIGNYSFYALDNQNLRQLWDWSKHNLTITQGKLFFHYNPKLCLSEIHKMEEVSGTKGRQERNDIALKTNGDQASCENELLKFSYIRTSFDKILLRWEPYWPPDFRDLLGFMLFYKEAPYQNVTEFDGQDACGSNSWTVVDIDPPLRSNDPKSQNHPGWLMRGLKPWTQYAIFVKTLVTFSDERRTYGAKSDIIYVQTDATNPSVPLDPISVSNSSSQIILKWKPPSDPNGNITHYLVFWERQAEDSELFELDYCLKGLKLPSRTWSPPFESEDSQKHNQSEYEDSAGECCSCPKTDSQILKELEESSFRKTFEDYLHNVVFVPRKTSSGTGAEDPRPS
Sequence of Insulin receptor (Homo sapiens) (P06213 763-1382 limits assumed): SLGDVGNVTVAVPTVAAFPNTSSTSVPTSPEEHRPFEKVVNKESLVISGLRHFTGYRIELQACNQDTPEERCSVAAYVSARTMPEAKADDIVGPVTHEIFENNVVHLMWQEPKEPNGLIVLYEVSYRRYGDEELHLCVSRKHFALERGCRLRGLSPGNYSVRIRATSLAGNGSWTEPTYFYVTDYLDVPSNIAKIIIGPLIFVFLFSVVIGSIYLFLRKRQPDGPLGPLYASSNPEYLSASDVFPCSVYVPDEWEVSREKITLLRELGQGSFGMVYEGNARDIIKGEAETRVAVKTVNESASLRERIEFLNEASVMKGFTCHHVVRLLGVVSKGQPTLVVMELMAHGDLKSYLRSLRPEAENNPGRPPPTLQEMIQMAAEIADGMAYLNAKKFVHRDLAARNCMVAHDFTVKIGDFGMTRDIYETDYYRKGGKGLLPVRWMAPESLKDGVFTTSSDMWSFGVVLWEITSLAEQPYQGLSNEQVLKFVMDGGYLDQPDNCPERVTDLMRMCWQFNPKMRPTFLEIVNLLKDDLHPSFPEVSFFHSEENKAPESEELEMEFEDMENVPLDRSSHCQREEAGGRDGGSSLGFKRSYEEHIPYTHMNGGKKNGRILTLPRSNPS
Sequence of Insulin-like growth factor 1 receptor (Homo sapiens) (P08069 31-736 limits assumed): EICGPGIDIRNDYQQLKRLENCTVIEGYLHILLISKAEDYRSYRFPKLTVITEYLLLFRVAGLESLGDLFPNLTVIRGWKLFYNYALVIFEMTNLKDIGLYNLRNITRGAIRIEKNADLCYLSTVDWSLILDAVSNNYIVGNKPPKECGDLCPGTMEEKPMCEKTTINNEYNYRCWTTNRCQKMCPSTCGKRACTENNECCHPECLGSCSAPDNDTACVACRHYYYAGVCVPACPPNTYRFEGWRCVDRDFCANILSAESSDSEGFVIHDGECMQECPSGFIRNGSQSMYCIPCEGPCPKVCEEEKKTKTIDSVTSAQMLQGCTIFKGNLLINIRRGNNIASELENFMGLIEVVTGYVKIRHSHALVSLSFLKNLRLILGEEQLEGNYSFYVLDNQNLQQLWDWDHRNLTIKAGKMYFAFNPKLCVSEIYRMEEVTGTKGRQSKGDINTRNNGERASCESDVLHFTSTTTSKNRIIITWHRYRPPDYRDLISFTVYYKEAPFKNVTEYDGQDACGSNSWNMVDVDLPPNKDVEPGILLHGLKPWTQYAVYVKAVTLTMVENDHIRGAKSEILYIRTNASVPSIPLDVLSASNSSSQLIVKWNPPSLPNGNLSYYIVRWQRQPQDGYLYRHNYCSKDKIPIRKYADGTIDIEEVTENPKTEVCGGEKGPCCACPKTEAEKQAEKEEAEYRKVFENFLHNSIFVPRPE
Sequence of Insulin-like growth factor 1 receptor (Homo sapiens) (P08069 741-1367 limits assumed): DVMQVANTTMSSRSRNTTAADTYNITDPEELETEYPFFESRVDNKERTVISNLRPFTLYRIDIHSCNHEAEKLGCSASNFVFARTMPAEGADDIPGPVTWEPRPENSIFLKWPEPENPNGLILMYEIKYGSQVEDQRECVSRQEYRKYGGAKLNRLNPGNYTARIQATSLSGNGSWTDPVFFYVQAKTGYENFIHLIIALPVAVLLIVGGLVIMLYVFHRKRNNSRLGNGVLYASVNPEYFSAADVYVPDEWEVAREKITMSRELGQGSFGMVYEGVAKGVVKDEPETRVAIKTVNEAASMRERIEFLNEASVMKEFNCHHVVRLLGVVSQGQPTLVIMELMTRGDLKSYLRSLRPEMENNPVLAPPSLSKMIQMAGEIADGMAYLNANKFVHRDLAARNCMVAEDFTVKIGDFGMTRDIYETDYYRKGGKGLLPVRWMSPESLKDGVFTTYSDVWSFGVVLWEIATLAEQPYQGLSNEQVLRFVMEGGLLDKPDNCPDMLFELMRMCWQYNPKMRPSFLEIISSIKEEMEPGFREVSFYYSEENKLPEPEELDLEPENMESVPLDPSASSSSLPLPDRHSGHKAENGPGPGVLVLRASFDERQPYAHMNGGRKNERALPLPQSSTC
Sequence of Interleukin-1 receptor-associated kinase 1 (Homo sapiens) (P51617 whole entry, looked up): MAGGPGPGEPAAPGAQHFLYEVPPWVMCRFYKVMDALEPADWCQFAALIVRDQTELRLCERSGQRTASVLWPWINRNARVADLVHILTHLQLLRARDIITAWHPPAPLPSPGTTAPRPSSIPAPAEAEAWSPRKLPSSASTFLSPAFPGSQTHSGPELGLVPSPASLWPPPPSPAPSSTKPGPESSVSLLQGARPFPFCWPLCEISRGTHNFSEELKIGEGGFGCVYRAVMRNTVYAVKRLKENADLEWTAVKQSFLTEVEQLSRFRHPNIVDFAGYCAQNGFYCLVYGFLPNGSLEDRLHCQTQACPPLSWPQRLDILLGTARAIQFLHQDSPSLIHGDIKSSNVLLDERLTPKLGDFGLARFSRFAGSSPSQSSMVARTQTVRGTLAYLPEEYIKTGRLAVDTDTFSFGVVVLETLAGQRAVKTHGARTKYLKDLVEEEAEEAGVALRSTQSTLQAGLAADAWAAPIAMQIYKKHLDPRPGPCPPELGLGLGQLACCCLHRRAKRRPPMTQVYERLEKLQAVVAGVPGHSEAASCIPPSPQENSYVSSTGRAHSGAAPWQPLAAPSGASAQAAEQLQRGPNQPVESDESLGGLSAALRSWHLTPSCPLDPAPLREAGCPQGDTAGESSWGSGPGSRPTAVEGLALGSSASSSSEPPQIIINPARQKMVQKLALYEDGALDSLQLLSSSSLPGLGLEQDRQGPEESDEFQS

Row | SMILES | residual activity [1] [%] | residual activity [2] [%] | residual activity [3] [%] | residual activity [4] [%] | residual activity [5] [%] | residual activity [6] [%] | residual activity [7] [%] | residual activity [8] [%] | residual activity [9] [%] | residual activity [10] [%] | residual activity [11] [%] | residual activity [12] [%] | residual activity [13] [%] | residual activity [14] [%] | residual activity [15] [%] | residual activity [16] [%] | residual activity [17] [%] | residual activity [18] [%] | residual activity [19] [%] | residual activity [20] [%]
1 | Cn1cc(/C=C2\C(=O)Nc3ccc(S(N)(=O)=O)cc32)c2ccccc21 | 10 | 100 | 96 | 81 | 86 | 100 | 92 | 87 | 78 | 91 | 95 | 66 | 64 | 1 | 15 | 0 | -1 | 124 | 35 | 8
2 | N#CC(C#N)=C(N)/C(C#N)=C/c1ccc(O)cc1 | 72 | 91 | 91 |  |  | 96 | 92 | 99 | 93 |  | 83 | 98 | 93 |  | 84 |  |  | 142 | 76 | 
3 | Nc1ccc2ncnc(NCCc3ccc(Oc4ccccc4)cc3)c2c1 | 62 | 117 | 112 | 116 | 119 | 107 | 101 | 115 | 110 | 139 | 35 | 101 | 92 | 100 | 101 | 88 | 58 | 101 | 108 | 80
4 | c1ccc(-c2n[nH]cc2-c2ccnc3ccccc23)nc1 | 66 | 6 | 0 | 99 | 82 |  |  |  |  | 108 | 84 | 99 | 105 | 91 | 73 | 87 | 101 | 132 | 79 | 97
5 | COc1cc2ncnc(Nc3ccc(O)c(Br)c3)c2cc1OC | 15 | 79 | 71 | 87 | 81 | 97 | 72 | 97 | 82 | 114 | 76 | 95 | 91 | 40 | 10 | 44 | 17 | 102 | 75 | 89
6 | O=C1Nc2ccc(Br)cc2/C1=C\c1cc2c([nH]1)CCCC2 | 65 |  |  |  |  | 102 | 115 |  |  |  | 79 |  |  |  |  | 82 | 77 | 114 | 63 | 
7 | COc1ccc(C(=O)Nc2sc3c(c2C(N)=O)CCCC3)cc1OC | 71 | 71 | 92 | 87 | 88 |  | 113 | 99 | 88 | 105 | 82 | 96 | 96 | 92 | 86 | 54 | 52 | 116 | 90 | 101
